# Screens: PubChem BioAssay, Sanford-Burnham Center for Chemical Genomics
# PPC-1+TRAIL kill – kills PPC-1 cancer cells in the presence of TRAIL | PPC-1 cells + TRAIL, ATPLite viability luminescence | cell killing (% activity), % at 4 µM or 5 µM | 0.41% of 220,000 active | AID 1443;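 active means cell killing above 50% in the first pass at 4 µM, then a duplicate retest at 5 µM averaging 50% or more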
# SENP7 inh – blocks the human protease SENP7. recombinant SENP7, Z-RLRGG-aminoluciferin luminescence, 40 min. inhibition, % at 5 µM. 1.5% of 330,000 active. Q9BQF6;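 active means inhibition above about 50% at the single test dose, limit read from the data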
# Target sequence (Q9BQF6 706-1050 limits assumed): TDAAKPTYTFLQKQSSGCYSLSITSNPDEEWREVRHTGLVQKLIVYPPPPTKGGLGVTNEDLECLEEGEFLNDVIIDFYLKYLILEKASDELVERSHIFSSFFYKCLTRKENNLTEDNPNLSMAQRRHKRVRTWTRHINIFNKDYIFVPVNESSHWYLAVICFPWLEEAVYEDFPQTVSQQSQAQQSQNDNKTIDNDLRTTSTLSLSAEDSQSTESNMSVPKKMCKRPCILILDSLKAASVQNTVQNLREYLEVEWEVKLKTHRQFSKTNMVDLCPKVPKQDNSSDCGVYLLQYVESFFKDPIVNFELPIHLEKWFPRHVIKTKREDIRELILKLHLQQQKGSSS
# TRAIL sens C8 – sensitizes caspase-8 expressing cells to TRAIL | NB7+C8 cells + TRAIL, ATPlite viability luminescence | inhibition (viability loss, TRAIL sensitization), % at 10 µM | 1% of 360,000 active | AID 624354;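 active means compounds causing at least 50% loss of cell viability in the single-dose screen, relative to plate controls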
# SENP8 block-1 – blocks the human protease SENP8; AID 2540; Q96LD8; purified SENP8, Z-RLRGG-aminoluciferin cleavage, luminescence; inhibition, % at 10 µM; 1.2% of 330,000 active; in the data active means inhibition above about 50%
# Target sequence (Q96LD8 whole entry, looked up): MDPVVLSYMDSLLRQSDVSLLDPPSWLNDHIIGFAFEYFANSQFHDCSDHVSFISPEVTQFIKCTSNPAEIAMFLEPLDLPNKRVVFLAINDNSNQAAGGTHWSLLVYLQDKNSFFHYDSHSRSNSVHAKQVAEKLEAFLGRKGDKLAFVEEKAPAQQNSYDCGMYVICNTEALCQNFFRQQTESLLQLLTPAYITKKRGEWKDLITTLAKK
# SENP6 inh – SENP6 protease inhibition. Q9GZR1. Recombinant SENP6 catalytic domain, aminoluciferin luminescence. inhibition, % at 10 µM. 1.8% of 330,000 active;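 active means inhibition above about 50% at the single tested dose, limit read from the data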
# SENP8 block-2 – SENP8 (human) protease inhibition | 0.64% of 360,000 active | recombinant SENP8, Nedd8 substrate fluorescence | inhibition, % at 20 µM; in the data active means inhibition mostly above about 40%, no sharp cut-off; inactive means mostly below about 27%
# SENP8 confirm – human SENP8 inhibition, confirmed. shares compounds with SENP7 inh. Recombinant SENP8, Z-RLRGG-aminoluciferin luminescence, 60 min. inhibition, % at 12.5 µM. 40% of 6,200 active;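 active means mean inhibition across replicates above about 50%, limit read from the data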
# SENP6 conf – human SENP6 inhibition, confirmed. shares compounds with SENP7 inh. recombinant SENP6, Z-RLRGG-aminoluciferin luminescence. inhibition, % at 12.5 µM. 58% of 6,200 active. AID 488915
# SENP7 confirm – confirmation of human SENP7 protease inhibitors. recombinant SENP7, Z-RLRGG-aminoluciferin luminescence, 40 min. inhibition, % at 12.5 µM. 69% of 6,200 active. shares compounds with SENP7 inh
# Casp3 SENP sel – selectivity test for SENP inhibitors: human caspase-3 inhibition. shares compounds with SENP7 inh. purified caspase-3, Z-DEVD-aminoluciferin luminescence, 60 min. inhibition, % at 12.5 µM. 60% of 6,200 active;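 active means mean inhibition above about 50%, limit read from the data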
# Luc interf – luminescence interference (SENP counter-screen); shares compounds with SENP7 inh; Pre-incubated SENP8/Z-RLRGG-aminoluciferin, luciferase luminescence interference; inhibition, % at 12.5 µM; 39% of 6,200 active; AID 488919;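 active means mean inhibition above about 50% when retested at one dose, limit read from the data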
# A number is an active result; . = inactive; / = no result given. The list is not random: actives were taken first. Their share in the collection is about 3%.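 How the source made its calls, unless noted: active means mean inhibition above about 50% in the one-dose retest (limit read from the data); inactive means the rest.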
SMILES,PPC-1+TRAIL kill,SENP7 inh,TRAIL sens C8,SENP8 block-1,SENP6 inh,SENP8 block-2,SENP8 confirm,SENP6 conf,SENP7 confirm,Casp3 SENP sel,Luc interf
COC(=O)c1cccc(NC(=O)c2ccccc2)c1,.,.,.,.,.,.,/,/,/,/,/
COc1ccc(OC)c(N=Cc2c(O)c3ccccc3oc2=O)c1,/,.,.,.,.,.,/,/,/,/,/
Fc1ccc2c(c1)c1n[nH]c(=S)nc1n2CCc1ccccc1,/,.,.,.,.,.,/,/,/,/,/
CO/N=C/C(C(C)=O)C(=O)Nc1ccc(Cl)cc1Cl (stereo unspecified),.,.,.,.,56,.,.,.,.,.,.
CN1N=C(/C=C/c2ccccc2)CCC1=O,.,73,.,61,69,.,60,63,92,89,68
CCCCOc1ccc(-c2nc(SCC(N)=O)n[nH]2)cc1,.,.,.,.,.,.,/,/,/,/,/
Cc1ccccc1-c1noc(-c2cccs2)n1,.,84.5,.,77.6,85.5,.,.,83.5,94.2,60.6,.
CC(C)c1ccccc1OCC(=O)Nc1ccccc1C(=O)N1CCOCC1,/,.,.,.,.,.,/,/,/,/,/
c1ccc(-c2noc(-c3ccncc3)n2)nc1,.,.,.,79,81,.,81,82,96,96,83
O=C(/C=C/c1ccco1)Nc1cccnc1Cl,.,54,.,.,58,.,58,56,86,85,63
CCCCN(C=O)c1c(CC)nc2ccc(C(=O)Nc3cc(-c4ccccc4)ccc3OC)cn12,/,/,.,/,/,.,/,/,/,/,/
CCOc1cccc(/C=C2\NC(=S)N(c3ccccc3)C2=O)c1O,.,87,.,91,92,.,83,98,102,94,69
FC(F)(F)c1ccccc1Cc1c(-c2cccc(Br)c2)nc2ccc(Cl)cn12,/,/,.,/,/,.,/,/,/,/,/
O=C(c1ccc(S(=O)(=O)N2CCCC2)cc1)N(c1ccccc1)C1C=CS(=O)(=O)C1 (stereo unspecified),/,.,.,.,62.7,.,.,.,.,.,.
O=C(N/N=C/c1ccccn1)c1ccc(Cl)c(Cl)c1,/,.,.,.,.,.,/,/,/,/,/
O=C(O)C1CCCN1C(=O)NC1CCCCC1 (stereo unspecified),/,.,.,.,.,.,/,/,/,/,/
Nc1nc(NCCc2ccccc2)nc(NCCO)c1[N+](=O)[O-],/,.,.,.,.,.,/,/,/,/,/
Cc1ccc(NC2=C(Cl)C(=O)c3ccccc3C2=O)cc1,.,/,.,/,/,.,/,/,/,/,/
CCCc1[nH]n(-c2nc3ccccc3s2)c(=O)c1C=NCCCN(CC)CC,.,.,.,.,68,.,.,.,.,60,57
CCC(=O)Oc1ccc(-c2cnc3ccccc3n2)cc1,.,94,.,89,94,.,.,92,101,88,.
Brc1ccc(-c2nnc(-c3ccccc3Br)o2)cc1,.,73.7,.,70.2,63.9,.,.,.,.,.,.
OCCCCNc1cccc2ccccc12,.,.,.,.,63,.,.,.,.,.,.
Cc1nn2cc(-c3ccc(-c4ccccc4)cc3)nc2s1,.,58,.,.,.,.,.,.,.,.,.
O=C(Nc1cccnc1)c1cc(-c2ccccc2)on1,.,68.9,.,.,74.6,.,.,.,85.6,75.1,.
CCc1ccc(C(=O)NC(=S)Nc2ccc3c(c2)OCCO3)cc1,.,.,.,.,.,.,/,/,/,/,/
SMILES,PPC-1+TRAIL kill,SENP7 inh,TRAIL sens C8,SENP8 block-1,SENP6 inh,SENP8 block-2,SENP8 confirm,SENP6 conf,SENP7 confirm,Casp3 SENP sel,Luc interf
COc1ccc(N(CC(=O)NCc2ccc3c(c2)OCO3)S(C)(=O)=O)cc1OC,.,94,.,.,.,.,.,.,.,.,.
Cc1ccc(Cl)c(N/C=C/C(=O)c2ccccc2)c1,/,71,.,.,77,.,.,60,79,50,.
Cc1cc2c(cc1C)C(=O)NC(C)(C)C2,.,59,.,.,.,.,.,.,.,.,.
O=C(O)c1csc(-c2cccs2)n1,.,.,.,57,.,.,.,.,.,.,.
Cc1nn(-c2ccccc2Cl)c(Cl)c1/C=N/Nc1nc2ccccc2s1,.,81,56,.,.,.,.,.,.,.,.
CN(C(=S)NC(=O)c1ccc(F)cc1)C1CCCCC1,/,.,.,.,.,.,/,/,/,/,/
COc1ccc(-c2nc(-c3ccc(C(=O)O)cc3)no2)cc1,/,95,.,97,98,.,98,98,102,86,97
c1ccc(-c2cn3c(n2)-c2ccccc2C3)cc1,.,97,69,96,96,.,99,100,103,99,97
Nc1ccn([C@@H]2O[C@H](CNC(=O)[C@H]3CCC(=O)N3)[C@@H](O)[C@H]2O)c(=O)n1,/,/,.,/,/,.,/,/,/,/,/
Nc1cccc2c1C(=O)N(CCOc1ccc(F)cc1)C2=O,/,55,.,.,68,.,55,.,85,53,.
Cn1c(SCC(=O)Nc2ccccc2Oc2ccccc2)nnc1C1CC1,/,.,.,.,.,.,/,/,/,/,/
CCc1cccc(C)c1Nc1nc2ccccc2n2cnnc12,/,.,.,.,.,.,/,/,/,/,/
Cn1c(-c2ncc(F)cc2F)cc2onc(-c3c(F)cccc3Cl)c2c1=O,/,.,.,.,.,.,/,/,/,/,/
CCOc1ccc(/C=C2\CCc3ccccc3C2=O)cc1,.,99,77,95,97,.,.,88,.,.,.
CCOc1cc(/C=C2\NC(=S)N(c3c(C)n(C)n(-c4ccccc4)c3=O)C2=O)ccc1O,.,.,.,.,.,.,/,/,/,/,/
O=C(Oc1ccc(-c2cnc3ccccc3n2)cc1)c1ccco1,.,98,.,92,88,.,76,83,94,87,.
COc1ccc(-c2cc(-c3ccccc3)no2)cc1,/,100,59,92,97,.,.,81,86,76,.
CC12CCC(=O)N1C(C(=O)Oc1cccc(F)c1)CS2 (stereo unspecified),/,/,.,/,/,.,/,/,/,/,/
O=c1[nH]c2ccc(Br)cc2c(=O)o1,/,/,.,/,/,.,/,/,/,/,/
